The source made the active and inactive calls. Rule for the calls: active = hit-call score of the fitted dose curve at least 0.9, where 1 is the maximum; inactive = score below 0.9.

Read-out in test [1]: TIMP metallopeptidase inhibitor 2 (TIMP2), TIMP2 (gene 7077)
The test can be described thus: BSK_KF3CT_TIMP2: BioMAP Diversity Plus: KF3CT Assay for TIMP metallopeptidase inhibitor 2 (TIMP2) Biomarker Activity (AID 2283071). The following applies: primary human keratinocytes with fibroblasts; actives raise or lower the signal. An outline of the steps:
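Co-culture of human primary keratinocytes and foreskin fibroblasts, measured 24 h after chemical dosing. TIMP-2 quantified by ELISA and fitted in both directions relative to DMSO. Cytotoxicity checked in parallel cultures by SRB total-protein staining.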

Read-out in test [2]: Transforming growth factor beta 1 (TGFb1), TGFB1 (gene 7040)
The test is described as follows: BSK_KF3CT_TGFb1: BioMAP Diversity Plus: KF3CT Assay for Transforming growth factor beta 1 (TGFb1) Biomarker Activity (AID 2283072). To be noted: primary human keratinocytes with fibroblasts; actives raise or lower the signal. A digest of the protocol: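 Human keratinocyte/foreskin fibroblast co-culture; TGF-b1 measured by ELISA 24 h after dosing, fitted bidirectionally versus DMSO. Cytotoxicity checked in parallel cultures by total protein (SRB staining, 560 nm).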

Read-out in test [3]: C-C motif chemokine 2 (Homo sapiens) (UniProt P13500)
The test is described as follows: BSK_KF3CT_MCP1: BioMAP Diversity Plus: KF3CT Assay for Monocyte Chemoattractant Protein 1 (MCP1/CCL2) Biomarker Activity (AID 2283073). To be noted: primary human keratinocytes with fibroblasts; actives raise or lower the signal. An outline of the steps: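 ELISA read-out of MCP-1, 24 h post-dose, in primary human skin keratinocytes co-cultured with fibroblasts. Parallel SRB staining monitors cytotoxicity; changes fitted both directions relative to DMSO.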

Read-out in test [4]: urokinase plasminogen activator (uPA), PLAU (gene 5328)
The test can be described thus: BSK_KF3CT_uPA: BioMAP Diversity Plus: KF3CT Assay for urokinase plasminogen activator (uPA) Biomarker Activity (AID 2283075). To be noted: primary human keratinocytes with fibroblasts; actives raise or lower the signal. A digest of the protocol: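 Primary human keratinocyte/foreskin fibroblast co-culture exposed to chemical; uPA measured by ELISA at 24 h. Bidirectional fit versus DMSO, with parallel SRB total-protein staining for cytotoxicity.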

Read-out in test [5]: CD40, CD40 (gene 958)
The test can be described thus: BSK_LPS_CD40: BioMAP Diversity Plus: LPS Assay for CD40 Biomarker Activity (AID 2283076). The following applies: primary human HUVEC with PBMC; actives raise or lower the signal. A digest of the protocol:
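In the LPS system of human endothelial cells with peripheral blood mononuclear cells, CD40 levels were read by ELISA 24 h post-treatment. Signal changes in either direction were fitted against the DMSO baseline, with parallel SRB protein staining.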

Read-out in test [6]: E-selectin (Homo sapiens) (UniProt P16581)
The test is described as follows: BSK_LPS_Eselectin: BioMAP Diversity Plus: LPS Assay for Eselectin Biomarker Activity (AID 2283077). The following applies: primary human HUVEC with PBMC; actives raise or lower the signal. An outline of the steps: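 E-selectin ELISA on LPS-stimulated endothelial cell/PBMC co-cultures, read 24 h post-treatment; gains and losses fitted against DMSO. Parallel SRB staining (0.1% SRB after 10% TCA fixation, 560 nm) flags overt cytotoxicity.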

Read-out in test [7]: Interleukin-8 (IL8), CXCL8 (gene 3576)
The test can be described thus: BSK_LPS_IL8: BioMAP Diversity Plus: LPS Assay for Interleukin-8 (IL8) Biomarker Activity (AID 2283078). The following applies: primary human HUVEC with PBMC; actives raise or lower the signal. An outline of the steps:
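ELISA read-out of IL-8 after 24 h chemical treatment of LPS-activated endothelial/PBMC human primary co-cultures. Changes either up or down relative to DMSO; overt cytotoxicity checked by sulforhodamine B staining in parallel wells.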

The nature of test [8]: BSK_LPS_SRB: Viability Assessment in the BioMAP Diversity Plus: LPS Assay (AID 2283079).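 Note: total protein by sulforhodamine B absorbance as a cytotoxicity measure; measured one day after compound addition; fitted in both directions against DMSO so loss or gain of signal counts.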 To be noted: primary human HUVEC with PBMC. An outline of the steps:
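SRB viability endpoint: cells fixed with 10% TCA, stained with 0.1% SRB, read at 560 nm, 24 h post-dose. HUVEC/PBMC co-culture; signal change in either direction scored relative to DMSO.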

Read-out in test [9]: Interleukin-1 alpha (IL1a), IL1A (gene 3552)
The test can be described thus: BSK_LPS_IL1a: BioMAP Diversity Plus: LPS Assay for Interleukin-1 alpha (IL1a) Biomarker Activity (AID 2283080). To be noted: primary human HUVEC with PBMC; actives raise or lower the signal. A digest of the protocol: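 Readout is IL-1a level by ELISA, 24 h post-dose, fitted as gain or loss relative to DMSO. System: LPS-activated human primary co-culture of vascular endothelium and peripheral blood mononuclear cells, with parallel SRB total-protein cytotoxicity.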

E-selectin (Homo sapiens), sequence (P16581 whole entry, looked up): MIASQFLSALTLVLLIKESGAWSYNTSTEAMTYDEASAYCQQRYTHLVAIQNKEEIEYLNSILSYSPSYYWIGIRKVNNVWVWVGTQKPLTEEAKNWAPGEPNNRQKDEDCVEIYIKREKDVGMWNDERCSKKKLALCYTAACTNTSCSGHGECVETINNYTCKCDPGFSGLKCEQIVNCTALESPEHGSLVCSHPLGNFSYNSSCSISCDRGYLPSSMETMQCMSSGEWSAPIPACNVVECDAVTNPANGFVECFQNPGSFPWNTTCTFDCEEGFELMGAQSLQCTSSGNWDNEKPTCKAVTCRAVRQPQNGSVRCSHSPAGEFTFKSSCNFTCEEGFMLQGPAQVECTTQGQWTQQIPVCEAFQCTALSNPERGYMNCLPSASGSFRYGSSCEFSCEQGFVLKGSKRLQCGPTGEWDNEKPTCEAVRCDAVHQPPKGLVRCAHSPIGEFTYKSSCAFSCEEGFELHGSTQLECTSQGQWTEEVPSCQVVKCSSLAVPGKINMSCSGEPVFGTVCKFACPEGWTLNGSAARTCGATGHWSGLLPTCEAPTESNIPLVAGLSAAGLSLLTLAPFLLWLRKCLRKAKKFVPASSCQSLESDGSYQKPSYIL

Regarding `CCCCCCCC=O`, the result in test [1], in [2], in test [3], in test [4], in test [5] and in [6] was inactive. Besides, the result in [7], in test [8] and in test [9] was inactive.

On to `Cc1nc(C)nc(N2C[C@@H](C)N(c3ccnc([C@@H](C)O)n3)[C@@H](C)C2)n1`, for which the outcome in [1], in test [2], in test [3], in test [4], in test [5] and in [6] was inactive. Besides, the outcome in [7], in test [8] and in test [9] was inactive.

As for `C[Si]1(C)O[Si](C)(C)O[Si](C)(C)O[Si](C)(C)O1`, the result in test [1], in test [2], in test [3], in test [4], in [5] and in [6] was inactive. The result in test [7], in test [8] and in test [9] was inactive.

For `Cc1ccc2ncccc2c1`, the outcome in test [1], in test [2], in [3], in [4], in test [5] and in test [6] was inactive. Besides, the outcome in [7], in test [8] and in test [9] was inactive.

In the case of `CCCCC(CC)COC(=O)CC(C(=O)OCC(CC)CCCC)S(=O)(=O)O` (stereo unspecified), the concentration at half-maximal activity (AC50) – broadly, the concentration at which the activity in the assay is half-maximal – in test [2] is 2.66 µM (active); in test [3], 3.25 µM (active); in [4], 12 µM (active); in [5], 32.3 µM (active); in test [6], 38 µM (active); in test [7], 31.6 µM (active). Moreover, the AC50 in [8] was 30.7 µM (active); in [9], 32.3 µM (active).

For `CCCCCCCCCCCCCCCC`, the result in test [1], in test [2], in [3], in test [4], in test [5] and in [6] was inactive. Also, the outcome in test [7], in test [8] and in test [9] was inactive.

Consider `Oc1ccc2c(c1)OC[C@@H](N1CCC(O)(c3ccc(F)cc3)CC1)[C@H]2O`, for which the outcome in test [1], in [2], in test [3], in [4], in test [5] and in test [6] was inactive. In addition, the result in test [7], in test [8] and in test [9] was inactive.

As for `CC(=O)OC/C=C(\C)CCC=C(C)C`, the result in test [1], in test [2], in [3], in test [4], in [5] and in test [6] was inactive. In addition, the outcome in test [7], in test [8] and in test [9] was inactive.

With `O=c1[nH]cc(F)c(=O)[nH]1`, the result in test [1], in test [2], in test [3], in [4], in test [6] and in test [7] was inactive. For the same compound, the result in test [8] and in test [9] was inactive. Moreover, the AC50 in [5] was 20.4 µM (active).

In the case of `O=C(O)CCCCC(=O)O`, the outcome in test [1], in test [2], in test [3], in test [4], in test [5] and in [6] was inactive. Further, the result in test [7], in [8] and in test [9] was inactive.

On to `CCCCCCCCCCO`, for which the result in test [1], in test [2], in [3], in [4], in test [5] and in [6] was inactive. The outcome in [7], in [8] and in [9] was inactive.

Regarding `C1CCC(SSC2CCCCC2)CC1`, the AC50 is 5.11 µM (active) in test [1] and 5.33 µM (active) in test [2]. Further, the result in test [3], in test [4], in test [5], in test [6], in test [7] and in test [8] was inactive. Moreover, the result in test [9] was inactive.

Take `COc1cc(S(=O)(=O)O)c(C)cc1N=Nc1c(O)ccc2cc(S(=O)(=O)O)ccc12`: the outcome in test [1], in test [2], in test [3], in test [4], in test [5] and in test [6] was inactive. The result in test [7], in [8] and in test [9] was inactive.

In the case of `NCCO`, the result in test [1], in [2], in [3], in test [4], in test [5] and in test [6] was inactive. In addition, the outcome in [7], in test [8] and in test [9] was inactive.

As to `CC(C)(C)c1cc(O)c(C(C)(C)C)cc1O`, the outcome in test [1], in [2], in test [3], in [4], in test [5] and in [8] was inactive. For the same compound, the outcome in test [9] was inactive. Also, the AC50 in test [6] was 7.72 µM (active); in test [7], 1.39 µM (active).

As for `CN1CCCC1=O`, the outcome in test [1], in [2], in test [3], in [4], in test [5] and in test [6] was inactive. Moreover, the result in test [7], in test [8] and in test [9] was inactive.

Regarding `Clc1cc(Cl)c(Cl)cc1Cl`, the result in test [1], in [2], in [3], in test [4], in [5] and in [6] was inactive. Further, the outcome in [7], in test [8] and in test [9] was inactive.

As to `CC1(C)NC(=O)NC1=O`, the result in test [1], in test [2], in test [3], in test [4], in test [5] and in [6] was inactive. Besides, the outcome in test [7], in [8] and in test [9] was inactive.

For the compound `Nc1nc(N)c2nc(CNc3ccc(C(=O)N[C@@H](CCC(=O)O)C(=O)O)cc3)cnc2n1`, the result in test [1], in test [2], in test [3], in test [4], in [5] and in test [6] was inactive. In addition, the result in test [7], in test [8] and in test [9] was inactive.

Regarding `Cc1c(C(=O)O)c(O)cc2c1C(=O)c1c(O)c([C@@H]3O[C@H](CO)[C@@H](O)[C@H](O)[C@H]3O)c(O)c(O)c1C2=O`, the outcome in [1], in test [2], in test [3], in [4], in test [6] and in [7] was inactive. Also, the outcome in test [8] and in test [9] was inactive. Also, the AC50 in test [5] is 0.782 µM (active).

For `O=c1c(O)c(-c2ccc(O)c(O)c2)oc2cc(O)cc(O)c12`, the half-maximal activity concentration (AC50) in test [1] was 20 µM (active); in test [2] it was 20 µM (active); in [3], 24.2 µM (active); in [4], 12.7 µM (active); in test [5] it was 28.5 µM (active); in test [7], 20 µM (active). The half-maximal activity concentration (AC50) in [8] is 32.8 µM (active). For the same compound, the result in [6] and in [9] was inactive.

Regarding `C=CCc1ccc(O)c(OC)c1`, the outcome in test [1], in test [2], in test [3], in [4], in [5] and in test [6] was inactive. Moreover, the result in [7], in test [8] and in [9] was inactive.

Take `CCCCCCCCCCC`: the outcome in [1], in [2], in test [3], in [4], in test [5] and in test [6] was inactive. The outcome in test [7], in test [8] and in test [9] was inactive.

These data come from PubChem BioAssay (EPA / NIEHS).
